The values below come from PubChem BioAssay (NCI).

SMILES strings stand for the structures. The panel holds about 83,000 compounds, 20% with a hit somewhere; the sample as a whole holds those more often.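 Growth was measured after 48 h exposure to one concentration of compound in 96-well plates. Values under 10 count as active.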 Values without a mark were called inactive. Active and inactive are the calls of the source.

The assay relates to HOP-62 NSCLC. Put plainly: NCI-60 one-dose screen, 48 h (100 = growth as untreated, 0 = no growth, -100 = all killed). The note with it: 10 µM unless noted. The method, then: Growth inhibition of the HOP-62 human Non-Small Cell Lung tumor cell line is measured as a screen for anti-cancer activity. Cells are grown in 96 well plates and exposed to the test compound for 48 hours. Compounds are tested at a single concentration, which is 10^-5 M for most compounds. The reported endpoint is percent growth (GI% or GIPRCNT), where numbers from 0 - 100% represent growth inhibition, and numbers from -100% - 0 represent cell death. For example, a value of 40 represents 60% growth inhibition. A value of 0 means no net growth occurred over the course of the experiment. A value of -40 indicates 40% of cells at the beginning of the experiment died by the end of the experiment. A value of -100 means all cells are dead at the end of the experiment.
NCI-60 Human Tumor Cell Lines Screen was performed using the standard one-dose NCI protocol, which is described in more detail at https://dtp.cancer.gov/discovery_development/nci-60/default.htm.
Compounds with GIPRCNT values below 10 were considered active. Activity score was based on GIPRCNT using the following formula: […]
Score is 0 for GIPRCNT values of 100 or above, 50 for GIPRCNT values of 0, and 100 for GIPRCNT values of -100.
On to `COc1cc(/C=C2\CN(C)CC3=C2Nc2nc(SC)[nH]c(=O)c2C3c2cc(OC)c(OC)c(OC)c2)cc(OC)c1OC` (stereo not given), for which the growth was 69.8%. On to `Cc1ccc(C(NC(=O)c2ccccc2)c2ccc3cccnc3c2O)cc1` (stereo not given), for which the growth is 17.3%.

For `Clc1ccc2c(c1)C(Br)c1cc(Cl)cc(Cl)c1-2` (stereo not given), the growth was 88.1%. `Cc1ccc(/C=C(/C#N)n2nnc3ncccc32)cc1`: the growth is 20.5%. With `Cc1sc2nc(NCc3ccccc3)[nH]c(=O)c2c1C`, the growth was 39.2%.

For `O=C1OC2(c3ccccc31)c1ccccc1-c1ccccc12`, the growth is 93.8%. In the case of `CC(=O)Nc1ccc(C(=O)COc2cccc(/C=C3\CCc4ccccc4C3=O)c2)cc1` it was 104%. Turning to `FCc1ncc(-c2ccc(C(F)(F)F)cc2)c(NC2CCCCCC2)n1`, the growth was 31.2% [100 µM]. Turning to `O=C(NCCNC(=O)Oc1cccc2ccccc12)Oc1cccc2ccccc12`, the growth is 84.7%. On to `Cc1cc(Cl)ccc1Nc1nc(C(F)(F)F)ccc1C(=O)N/N=C/c1ccc(Cl)cc1`, for which the growth is -61.2% (active). Regarding `CC(=O)N1N=C(c2ccc(Nc3ccnc4cc(Cl)ccc34)cc2)CC1c1ccc(Cl)cc1` (stereo not given), the growth was 73.1%. `CC1CN(/N=C/c2ccc([N+](=O)[O-])o2)C(=N)O1` (stereo not given): the growth is 103%. As for `Cc1ccc(-c2cc(-c3ccccc3)n(-c3ccccc3)n2)cc1`, the growth is -2.85% (active).

For `CCOC(=O)C(C(=O)OCC)C1CCCCC1`, the growth is 107%. In the case of `CC(=O)Nc1ccc(C(=O)COc2ccc(/C=C3\CCc4ccccc4C3=O)cc2)cc1` it was 113%; in that of `Nc1ccn(C2O[C@H](CO)[C@@H](O)[C@@H]2O)c(=O)n1` (stereo not given in full), 26.7%; in that of `c1ccc2nc(Cn3c[n+](Cc4ccc5ccccc5n4)c4ccccc43)ccc2c1`, 53.8%.

Turning to `CN1CCN(CCCCCN=c2cc3c(=O)n(CCCCCN4CCN(C)CC4)c(=O)c4c(NCCCCCN5CCN(C)CC5)cc5c(O)n(CCCCCN6CCN(C)CC6)c(=O)c2c5c4-3)CC1`, the growth was 14.6%. On to `COc1cc(/C=N/NC(=O)c2ccc(C(F)(F)F)nc2Nc2ccc(Cl)cc2C)ccc1O`, for which the growth is 9.04% (active). Turning to `Cc1ccc(OCC(=O)Nc2ccc(Oc3ccccc3)cc2)c([N+](=O)[O-])n1`, the growth was 79.6%. For the compound `CCCCCN1C(=O)CCC1=O`, the growth was 92.9%. As for `O=C(CSc1nnc(-c2cc(-c3ccccc3)nc3ccccc23)o1)c1ccc(Br)cc1`, the growth was 101%. As to `COc1ccc(C(=O)COc2ccc(/C=C3\Oc4ccc5ccccc5c4C3=O)cc2)cc1`, the growth was 104%. In the case of `CCSc1nc(-c2cccs2)n2nc(-c3ccco3)cc2n1` it was 101%; in that of `COc1cc(/C=C/C(=O)C(C(=O)/C=C/c2ccc(OC(=O)CCNc3nnc(C)s3)c(OC)c2)C(=O)CCNc2nnc(C)s2)ccc1OC(=O)CCNc1nnc(C)s1`, 27.6%; in that of `N#Cc1c(-c2ccccc2)cc(-c2ccccc2)n(CCCC(=O)O)c1=O`, 85.1%.

On to `CC(=O)c1ccccc1NC(=O)C(C)(c1ccccc1)c1ccccc1`, for which the growth was 40.4%. Take `Cc1ccc(-c2csc(N)n2)cc1`: the growth was 110%. Turning to `CCCCCc1c(C)[nH]c(/C=C2\N=C(c3ccc[nH]3)C=C2Oc2ccc(Cl)cc2)c1C`, the growth was -6.67% [100 µM] (active). In the case of `OCc1n(Cc2ccc3ccccc3c2)cc[n+]1Cc1ccc2ccccc2c1` it was 75%; in that of `CN[C@@H]1C(OC2[C@H](O[C@H]3[C@H](O)[C@@H](O)[C@H](N=C(N)N)[C@@H](O)[C@@H]3N=C(N)N)OC(C)[C@]2(O)CO)OC(CO)C(O)C1O` (stereo not given in full), 107%; in that of `COc1cc(OC)c2c(c1Cl)O[C@]1(C2=O)C(OCc2ccccc2)=CC(=O)C[C@H]1C`, 5.17% (active). Consider `CCOC(=O)/C=C1/SC(=Nc2ccc(C#N)cc2)N(Cc2ccco2)C1=O`, for which the growth is 60.3%. The figure for `COc1cnc2c(c1)C(=O)c1c-2n(CCCNC2=NCCS2)c(=O)c2cc(F)ccc12` is 11.2%; for `C[C@H](C(=O)N[C@@H](Cc1ccc(-c2ccccc2)cc1)C(=O)NC1CC(C)(C)NC(C)(C)C1)c1ccc(-c2ccccc2)c(F)c1` it is -67.4% (active); for `Cc1[nH]cnc1/C=C1\SC(N2CCCCC2)=NC1=O` it is 105%. For `C[C@H]1C(=O)N2c3ccccc3[C@@]3(O)C[C@@H](n4cnc5ccccc5c4=O)C(=O)N1[C@@H]23`, the growth is 97.4%. With `NC(=O)NC1(C(=O)O)CCCC1`, the growth is 110%. On to `CC(=O)Nc1c(Cl)cc2c(c1Cl)Cc1cc([N+](=O)[O-])ccc1-2`, for which the growth is 69.6%. Take `O=C(CC(C(=O)c1ccccc1)N1CCN(Cc2ccccc2)CC1)c1ccccc1` (stereo not given): the growth was 104%.
